Measured values as given in PubChem BioAssay AID1159580 (chemical genetic matrix, 2015).
“And” between values parts separate entries of the source, which are not always exact repeats. Identical values can stand only once. The whole screen tested about 5,500 compounds, of which about 2,000 (36%) were called active. Roughly 18% stayed inconclusive and do not appear here. No stated cut-off is given here; in the data, active means normalized growth mostly below about 0.91 (no sharp cut-off); inconclusive means no clear call, values can overlap the other calls; inactive means mostly above about 0.92. Some of the results follow.

Experiment: chemical genetic growth profiling, strain panel (AID 1159580);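 further: tested at 20 µM; growth read once vehicle control cultures reached saturation at 30 °C; 1 = growth at the plate median or of vehicle wells; lower values mean less growth of the strain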
Conditions: S. cerevisiae deletion strains, growth OD

Measured: normalized growth

CC(=O)O[C@H]1C[C@@]2(C)[C@@H](C[C@@H](O)C3[C@]2(C)CC[C@H]2[C@H](C)[C@H](O)CC[C@]32C)/C1=C(/CCC=C(C)C)C(=O)O (stereo partly drawn)
inactive: locus YAL013W, strain DEP1, active compounds read low 1.02 | locus YAL021C, strain ccr4, active compounds read low 1.02 | locus YAL026C, strain drs2, active compounds read low 1.01 | locus YAL030W, strain snc1, active compounds read low 1.03 | locus YBL061C, strain skt5, active compounds read low 1.04 | locus YBR009C, strain hhf1, active compounds read low 1.02 | locus YBR021W, strain FUR4, active compounds read low 1.04 | locus YBR023C, strain chs3, active compounds read low 1.04 | locus YBR171W, strain sec66, active compounds read low 1.01 | locus YBR229C, strain ROT2, active compounds read low 1.01 | locus YBR231C, strain swc5, active compounds read low 0.988 | locus YBR279W, strain paf1, active compounds read low 1.03 | locus YCL011C, strain gbp2, active compounds read low 1.01 | locus YCL016C, strain dcc1, active compounds read low 1.05 | locus YCL029C, strain bik1, active compounds read low 1.03 | locus YCL061C, strain MRC1, active compounds read low 1.02 | locus YCL069W, strain vba3, active compounds read low 1.01 | locus YCR088W, strain abp1, active compounds read low 1.01 | locus YDL005C, strain med2, active compounds read low 1.04 | locus YDL035C, strain GPR1, active compounds read low 0.989 | locus YDL040C, strain nat1, active compounds read low 1.02 | locus YDL074C, strain BRE1, active compounds read low 1.03 | locus YDL101C, strain DUN1, active compounds read low 1.01 | locus YDL134C, strain PPH21, active compounds read low 1 | locus YDL185W, strain tfp1, active compounds read low 1.01 | locus YDL192W, strain arf1, active compounds read low 1.03 | locus YDR001C, strain nth1, active compounds read low 1 | locus YDR069C, strain doa4, active compounds read low 1.03 | locus YDR101C, strain arx1, active compounds read low 1.02 | locus YDR137W, strain rgp1, active compounds read low 1 | locus YDR150W, strain NUM1, active compounds read low 1.02 | locus YDR159W, strain sac3, active compounds read low 0.989 | locus YDR162C, strain NBP2, active compounds read low 1 | locus YDR195W, strain ref2 1.03 | locus YDR297W, strain sur2, active compounds read low 1.02 | locus YDR318W, strain mcm21, active compounds read low 1.03 | locus YDR334W, strain swr1, active compounds read low 1.02 | locus YDR335W, strain msn5, active compounds read low 1.04 | locus YDR388W, active compounds read low 1.04 | locus YDR392W, strain spt3, active compounds read low 0.998 | locus YDR502C, strain sam2, active compounds read low 1.04 | locus YEL003W, strain gim4, active compounds read low 0.998 | locus YEL037C, strain rad23, active compounds read low 1 | locus YEL061C, strain CIN8 (second series), active compounds read low 1.01 | locus YEL061C, strain CIN8, active compounds read low 1.01 | locus YER015W, strain faa2, active compounds read low 1.03 | locus YER016W, strain bim1, active compounds read low 1.01 | locus YER110C, active compounds read low 1.02 | locus YER111C, strain swi4, active compounds read low 1.03 | locus YER155C, strain BEM2 (second series), active compounds read low 1.01 | locus YER155C, strain BEM2, active compounds read low 1.01 | locus YER167W, strain BCK2, active compounds read low 1.02 | locus YFR010W, strain ubp6, active compounds read low 1.02 | locus YGL078C, strain dbp3, active compounds read low 1.04 | locus YGL086W, strain mad1, active compounds read low 1.01 | locus YGL167C, strain pmr1, active compounds read low 1.02 | locus YGL173C, strain kem1, active compounds read low 1.01 | locus YGL227W, strain vid30, active compounds read low 1.01 | locus YGL240W, strain doc1, active compounds read low 1.01 | locus YGL248W, strain PDE1, active compounds read low 1.01 | locus YGL253W, strain hxk2, active compounds read low 1.01 | locus YGR078C, strain PAC10, active compounds read low 1.02 | locus YGR135W, strain pre9, active compounds read low 1.06 | locus YGR229C, strain SMI1, active compounds read low 1.02 | locus YGR252W, strain gcn5, active compounds read low 1.02 | locus YHR013C, strain ard1, active compounds read low 1.08 | locus YHR027C, strain rpn1, active compounds read low 1.03 | locus YHR030C, strain SLT2, active compounds read low 1.02 and 0.951 | locus YHR079C, strain IRE1 (second series), active compounds read low 1.01 | locus YHR079C, strain IRE1, active compounds read low 0.959 | locus YHR094C, strain hxt1, active compounds read low 1.03 | locus YHR129C, strain ARP1, active compounds read low 1.01 | locus YHR142W, strain chs7, active compounds read low 1.04 | locus YHR200W, strain rpn10, active compounds read low 1.05 | locus YIL066C, strain RNR3, active compounds read low 1.01 | locus YIL073C, strain SPO22, active compounds read low 1.03 | locus YIL125W, strain kgd1, active compounds read low 1.03 | locus YIR030C, strain dcg1, active compounds read low 1.04 | locus YJL092W, strain hpr5, active compounds read low 1.01 | locus YJL095W, strain BCK1 (second series), active compounds read low 1.03 | locus YJL095W, strain BCK1, active compounds read low 1.03 and 0.977 | locus YJL115W, strain asf1, active compounds read low 1.03 | locus YJL129C, strain trk1, active compounds read low 1.03 | locus YJL134W, strain LCB3, active compounds read low 1.01 | locus YJL154C, strain vps35, active compounds read low 0.993 | locus YJL164C, strain tpk1, active compounds read low 1.06 | locus YJL166W, strain qcr8, active compounds read low 1.08 | locus YJL168C, strain set2, active compounds read low 1.02
